# Experimental data published in PubChem BioAssay (NCI).
# Compounds without any hit were thinned out: in the full panel of roughly 83,000, 20% have a hit.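 Step 1: grow cells in 96-well plates. Step 2: add test compound at a single concentration. Step 3: incubate 48 h. Step 4: record percent growth.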 A number with no mark means an inactive call. Activity calls are given as the source filed them. Rule for the calls: active = growth percent below 10; inactive = the rest.
# Test system: MDA-MB-468 breast
# Assay: NCI-60 one-dose screen, 48 h (100 = growth as untreated, 0 = no growth, -100 = all killed)
# Settings: 10 µM unless noted
row,Structure (SMILES),growth
1,C=C1C(=O)O[C@@H]2[C@@H]3O[C@@](C)(CC/C=C(\C)CCC[C@@H]2C)[C@H](O)C[C@@H]13,-24.9% (active)
2,CC(CN)[C@@H]1CC[C@]2(CO)CC[C@]3(C)[C@H](CC[C@@H]4[C@@]5(C)CCC(NCCO)C(C)(C)[C@@H]5CC[C@]43C)[C@@H]12 (some centres not stated),11.8%
3,COc1ccc([C@@H]2c3[nH]c4ccccc4c3CC3C(=O)N(C4CCN(Cc5c(F)cccc5F)CC4)CC(=O)N32)c(OC)c1 (some centres not stated),40.6% [5.26 µM]
4,NC1=NC(c2ccccc2)C2=C(N1)/C(=C/c1ccccc1)CCC2 (configuration not stated),89.6%
5,O=C(Nc1cccc(C2=NCCN2)c1)c1cccc(C(=O)Nc2cccc(C3=NCCN3)c2)c1,90.8%
6,O=C1c2cc(Cl)ccc2S(=O)(=O)c2c(NCCCNCCO)nc3ccccc3c21,-14.1% (active)
7,COc1cc(OCc2cccc(-c3ccc4c(c3)OCCO4)c2C)cc(OC)c1C=O,21.8%
8,CC12CCC(/C(=C/NNc3ccc([N+](=O)[O-])cc3[N+](=O)[O-])C1=O)C2(C)C (configuration not stated),45%
9,NC(=O)c1cc(Br)cc(Br)c1NS(=O)(=O)c1ccccc1,106%
10,CN1CCN(c2ccc3c(C(N)=O)c(NC(=O)c4ccc(C(C)(C)C)cc4)sc3c2)CC1,90.7%
11,CS(=O)(=O)c1ccc(-c2nc3ccccn3c2/C=N/Nc2nc(-c3ccc(Cl)cc3)cs2)cc1,94.2%
12,O=S(=O)(Nc1ccc2c(c1)OCO2)c1ccc(-c2cnc(C3CC3)o2)cc1,-3.85% (active)
